This is an account of results in the supplement of paper PMC12350171.

Molecules are shown by their SMILES. Where a name gives a salt, the structure may show the parent alone. Unmarked numbers belong to inactive results.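 The calls were made as follows: active = AUC significantly below DMSO controls by Student t-fit with adjusted P under 0.01; inactive = not significantly reduced.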

The assay concerns Haemophilus parainfluenzae. Briefly: growth AUC normalised to DMSO control (fraction of control); higher = less growth inhibition, active = hit call of the paper. The conditions noted are these: 20 µM. An outline of the steps:
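After two anaerobic passages, pathogens were added at a starting OD578 of 0.01 to pre-reduced mGAM plates holding compound at 20 μM with 1% DMSO; hemin and NAD were supplemented for Haemophilus parainfluenzae. Sealed with breathable membranes, plates were read at OD578 hourly for 24 h, in three biological replicates. The trapezoidal rule, applied up to the exponential-to-stationary transition, gave the growth-curve AUC, which was normalised to DMSO controls on the same plate.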
For the molecule `Cc1c(-c2ccccc2)oc2c(C(=O)OCCN3CCCCC3)cccc2c1=O` [Flavoxate hydrochloride], the “growth AUC normalised to DMSO control” value was 1.2.

On to `CC1COc2c(N3CCN(C)CC3)c(F)cc3c(=O)c(C(=O)O)cn1c23` (stereo not drawn) [Ofloxacin], for which the “growth AUC normalised to DMSO control” value was 0.0492 (active).

Take `C#C[C@]1(O)CC[C@H]2[C@@H]3CCC4=Cc5oncc5C[C@]4(C)[C@H]3CC[C@@]21C` [Danazol]: the “growth AUC normalised to DMSO control” value is 0.908.

`CCCCCN(C)CCC(O)(P(=O)(O)O)P(=O)(O)O` [Ibandronate sodium]: the “growth AUC normalised to DMSO control” value is 0.995.

Take `COc1ccc2cc([C@H](C)C(=O)O)ccc2c1` [(S)-Naproxen]: the “growth AUC normalised to DMSO control” value is 1.

With `CCN(CC)CCNC(=O)COc1ccc(OC)cc1` [Mefexamide hydrochloride], the “growth AUC normalised to DMSO control” value is 0.985.

Turning to `CCS(=O)(=O)CCn1c([N+](=O)[O-])cnc1C` [Tinidazole], the “growth AUC normalised to DMSO control” value is 0.987.

As to `O=C(O)CCc1nc(-c2ccccc2)c(-c2ccccc2)o1` [Oxaprozin], the “growth AUC normalised to DMSO control” value was 1.08.

As for `CC(C)(Oc1ccc(Cl)cc1)C(=O)O` [Clofibric acid], the “growth AUC normalised to DMSO control” value was 0.908.

In the case of `Cc1c(OCC(F)(F)F)ccnc1C[S+]([O-])c1nc2ccccc2[nH]1` (stereo not drawn) [Lansoprazole], the “growth AUC normalised to DMSO control” value was 0.873.

Consider `COC(=O)CCc1ccc(OCC(O)CNC(C)C)cc1` (stereo not drawn) [Esmolol hydrochloride], for which the “growth AUC normalised to DMSO control” value was 1.09.

As to `Cc1onc(-c2ccccc2)c1C(=O)N[C@@H]1C(=O)N2[C@@H]1SC(C)(C)[C@@H]2C(=O)O` [Oxacillin sodium], the “growth AUC normalised to DMSO control” value was 0.928.

For `CN(CCCCCCCCCCN(C)C(=O)Oc1cccc([N+](C)(C)C)c1)C(=O)Oc1cccc([N+](C)(C)C)c1` [Demecarium bromide], the “growth AUC normalised to DMSO control” value was 0.923.
